IP6K1 inhibitor = inhibitors of human IP6K1 | Q92551 | IP6K1 kinase, ADP-Glo luminescence, 2 h; stronger effect = lower value | activity change, % (series mostly up to about 58 µM) | 140,000 compounds, 0.81% hits; in the data active = activity change below about -25%
Target sequence (Q92551 whole entry, looked up): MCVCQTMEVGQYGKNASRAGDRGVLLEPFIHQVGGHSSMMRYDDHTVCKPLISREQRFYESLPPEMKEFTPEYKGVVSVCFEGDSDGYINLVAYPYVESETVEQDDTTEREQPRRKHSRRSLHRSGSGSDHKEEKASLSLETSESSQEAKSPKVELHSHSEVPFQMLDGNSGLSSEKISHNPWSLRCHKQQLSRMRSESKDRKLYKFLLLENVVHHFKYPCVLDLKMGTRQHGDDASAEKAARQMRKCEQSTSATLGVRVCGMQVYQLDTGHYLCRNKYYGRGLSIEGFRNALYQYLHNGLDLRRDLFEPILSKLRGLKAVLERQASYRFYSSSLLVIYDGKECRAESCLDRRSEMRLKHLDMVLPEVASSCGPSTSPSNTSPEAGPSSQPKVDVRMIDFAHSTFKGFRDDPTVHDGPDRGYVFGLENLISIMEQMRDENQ
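ADP-Glo luminescence measures ADP made by human IP6K1 during a 2 h RT reaction with ATP/IP6 (mix at 1.3 mM/130 uM); top library doses 57.5 and 19.1 uM final.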
KDM5B inhibitor = KDM5B demethylase inhibition; KDM5B demethylase, FDH-coupled NADH fluorescence (FDH is formaldehyde dehydrogenase); Potency, µM (titrated, usually from 57.7 µM), actives largely listed as inhibitors; 220,000 compounds, 2.6% hits; AID 1347165; active = well fitted inhibition curve with a large enough effect; inconclusive = small, poorly fitted or top-dose-only effect; inactive = no such curve, though single readings can be large or run the other way; note: nearly all actives have a fitted effect of over 70% in size
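Compound dilutions met 200 nM (final) KDM5BΔAP for 10 min at room temperature before substrate addition. The substrate mix held 12.5 µM H3K4me3 with cofactors 25 µM α-ketoglutarate and 50 µM Fe²⁺. NADH signal gain over 30 min defined activity.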
Numbers stand for hits; n = inactive; u = inconclusive; x = not tested or not shown. Sampled rows, rich in hits. Any-hit rate of the full collection: about 2.8%.

SMILES | IP6K1 inhibitor | KDM5B inhibitor
COc1ccc(NC(=O)c2cc3n(n2)CC(c2ccc4c(c2)OCO4)OC3)cc1OC (stereo unspecified) | n | n
COc1ccc2oc(=O)c(-c3nc(-c4nonc4N)no3)cc2c1 | x | n
Nc1ncnc(Nc2ccc(F)c(Cl)c2)c1[N+](=O)[O-] | x | n
COCCNc1ncccc1-c1noc([C@@H]2CCCN2C2CCN(C(C)=O)CC2)n1 | n | 35µM
COc1ccc(NC2CCCN(CC(=O)Nc3ccc(C)cn3)C2)cc1 (stereo unspecified) | n | 16µM
COc1ccc(-c2cc3c(=O)n(CCNC(=O)c4cccc5[nH]ccc45)ccn3n2)cc1 | n | 22µM
COc1cccc(NC(=O)N2CC[C@@H](CC(=O)O)[C@@H](CC3=NCCc4cc(OC)c(OC)cc43)C2)c1 | n | n
O=C(NCc1ccc(Cl)cc1)c1cc2n(n1)CC(c1ccc3c(c1)OCO3)OC2 (stereo unspecified) | n | 28µM
COCCNC(=O)c1ccc(CC2CCN(C(=O)CCc3ccc(OC)cc3)CC2)cc1 | n | n
COc1ccc(Cc2nc3nccc(-c4cc5ccccc5o4)n3n2)cc1 | n | u
O=C(NCc1ccc(S(=O)(=O)c2cc(F)cc(F)c2)cc1)c1ccc2nccn2c1 | n | x
CC(C)NC(=O)c1nc(-c2ccc(F)cc2)c2ccccn12 | n | 35.5µM
C=CCN(C)C(=O)[C@@H](C)C1CC[C@@]2(C)Cc3sc(-c4cccnc4)nc3[C@@H](C)[C@@H]2[C@H]1O (stereo partly specified) | n | 31.6µM
COc1ccc(-c2coc3c(C)c(OCCN4CCCCC4)ccc3c2=O)cc1 | x | n
COc1ccc(OCC2(C)COc3ccc(C(=O)Nc4ccn(C)n4)cc3N2)cc1 (stereo unspecified) | n | 32µM
CCOC(=O)c1c(C)[nH]c(C)c1S(=O)(=O)N(C)CC(=O)Nc1cc(Cl)ccc1OC | -28 | n
COCCCNC(=O)C1(C)CN(Cc2ccccc2)Cc2ccc(Nc3ccccc3)nc21 (stereo unspecified) | n | u
COc1ccc(Cn2c(=O)c3ccnn3c3ccc(C(=O)NCc4cccnc4)cc32)cc1 | n | u
COCCNc1ncccc1-c1noc([C@@H]2CCCN2C2CCC2)n1 | n | 32µM
COc1ccc(-c2noc([C@@H]3CCCN3Cc3ccc(S(C)(=O)=O)cc3)n2)cn1 | n | n
COc1ccc(OCC(O)CN2CCC(=O)N(CC(C)(C)C)Cc3cc4c(cc32)OCO4)cc1 (stereo unspecified) | n | x
O=C1CCC2(CCCN(c3ncccc3F)C2)CN1Cc1ccncc1 (stereo unspecified) | n | u
CC(C)(C)OC(=O)CN(CCc1ccccc1)CCS(C)(=O)=O | x | n
O=C(NCc1cccs1)C1CCN(c2nc3ncccc3o2)CC1 | n | 32µM
CN(C)Cc1nnc(C2CCN(C(=O)c3nc(N)nc4c3CCCC4)CC2)n1C | n | 25µM
SMILES | IP6K1 inhibitor | KDM5B inhibitor
COc1ccc(CC(=O)NC2CCN(c3cc(-c4ccc(Cl)cc4)[nH]n3)C2)cc1OC (stereo unspecified) | n | u
COc1ccccc1-c1cccc(CN2CCCC(C(=O)N3CCC(c4ccccc4)CC3)C2)c1 (stereo unspecified) | n | x
O=C(c1cc(F)ccc1F)N1CCCC(c2nn[nH]n2)C1 (stereo unspecified) | n | n
Cc1ccc(CNC(=O)NCC2Cn3cccc3CN2C)cc1 (stereo unspecified) | n | u
O=C(CCc1cccs1)N1CCSCC1 | x | n
O=C(Cn1c(CO)cnc1SCc1c(F)cccc1Cl)NCc1ccccc1 | x | n
CCOC(=O)c1ccc(NC(=O)c2nsc3ccccc23)cc1 | n | u
Cc1cccc(C)c1N1C(C(=O)OCc2ccccc2)=C(O)c2ccccc2[S+]1(=O)[O-] | n | x
O=C(C1CCCC1)N1CCC2(CC1)CC(CO)N(C(=O)c1ccccc1)C2 (stereo unspecified) | n | x
COc1cc(C(=O)Nc2cccc(SC)c2)cc(Br)c1O | x | n
Cc1ccc(C(=O)Nc2ccc(C(C)C)cc2)c(Cl)c1 | x | n
Cc1cc(C)c(CNC(=O)c2nc(-c3cccnc3)cc3c2ccn3C(C)C)c(=O)[nH]1 | n | n
O=C(c1cc(-c2cccc(C(F)(F)F)c2)c2cccn2n1)N1CCOCC1 | n | x
c1cn2c(NC3CCCC3)c(-c3ccc(N4CCOCC4)cc3)nc2cn1 | x | n
O=C(NCCCc1ccccc1)C1CCN(c2ccnc3ccnn23)CC1 | n | x
N#Cc1ccc(CN2C[C@@H]3OCC(=O)N(CC(N)=O)[C@@H]3C2)cc1 | n | 35.5µM
C=CCN1CCN(C(=O)c2nnn3cc(-c4ccccc4)[nH]c(=O)c23)CC1 | n | 28.2µM
CN1CCCN(S(=O)(=O)c2cccc(Cl)c2)c2ccccc21 | n | u
O=c1cc(-c2ccncc2)oc2c(-c3cccc(CO)c3)nccc12 | n | 35µM
C[C@H](C(=O)N1CCCC1)C1CC[C@@]2(C)Cc3sc(-c4ccccc4)nc3[C@@H](C)[C@@H]2[C@H]1O (stereo partly specified) | n | 32µM
c1cncc(COc2cc3c(cn2)NCCN(CC2CCCCC2)C3)c1 | n | 25µM
